Here are results for 27 compounds from the supplement of paper PMC12067926.

This test has as its system Bacillus 1 (Bacillus foraminis). The experiment in a line: relative growth (AUC of 72 h growth curve relative to DMSO control, dAUC) (ratio); higher = more growth (less inhibition), active = hit call of the paper. The settings on record: 20 µM. How it is done: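 Environmental bacterial isolates (Iceland stream sediment and Silwood Park soil) and whole stream-sediment communities were grown in LB from a 1:100 dilution with each pesticide at 20 µM (1% DMSO). A600 was read hourly for 72 h and the area under a spline-fitted growth curve (AUC) was computed. dAUC is the mean AUC of 3 biological replicates divided by the mean AUC of the DMSO controls. Significance was tested by Dunnett's test against the DMSO control.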
For the compound `COc1ccc(C(=CC(=O)N2CCOCC2)c2ccc(Cl)cc2)cc1OC` (mixture of isomers), the relative growth is 0.924 (inactive).

On to `CC(C)(C)[C@@H](O)[C@H](Oc1ccc(Cl)cc1)n1cncn1`, for which the relative growth is 1.03 (inactive). The figure for `CCc1cccc(C)c1N(C(=O)CCl)[C@@H](C)COC` is 1.06 (inactive). To `CCCCCCCCCCCCNC(=N)N` belongs 0.691 (active). As to `N#CCNC(=O)c1cnccc1C(F)(F)F`, the relative growth is 1.03 (inactive). On to `CC(C)N1C(=O)N(c2ccccc2)CS/C1=N\C(C)(C)C`, for which the relative growth is 1.04 (inactive). The figure for `C#CCN1C(=O)COc2cc(F)c(N3C(=O)C4=C(CCCC4)C3=O)cc21` is 1.14 (inactive). The figure for `O=C(NCCc1ncc(C(F)(F)F)cc1Cl)c1ccccc1C(F)(F)F` is 0.999 (inactive); for `CNC(=O)ON=C(C)SC` it is 0.996 (inactive); for `COC(=O)N(OC)c1ccccc1COc1ccn(-c2ccc(Cl)cc2)n1` it is 1.06 (inactive).

For `COC(=O)N(C(=O)N1CO[C@@]2(C(=O)OC)Cc3cc(Cl)ccc3C2=N1)c1ccc(OC(F)(F)F)cc1`, the relative growth was 1 (inactive). To `CCC(CC)Nc1c([N+](=O)[O-])cc(C)c(C)c1[N+](=O)[O-]` belongs 0.931 (inactive). The figure for `O=C(O)c1nc(Cl)ccc1Cl` is 0.984 (inactive); for `Cc1cc(C)c(C2=C(OC(=O)CC(C)(C)C)C3(CCCC3)OC2=O)c(C)c1` it is 0.993 (inactive).

`Fc1ccc([C@]2(Cn3cncn3)O[C@H]2c2ccccc2Cl)cc1` (racemic): the relative growth was 0.994 (inactive). On to `O=C1C=C(N(Cc2ccc(Cl)nc2)CC(F)F)CO1`, for which the relative growth is 0.945 (inactive).

Take `CCNc1nc(Cl)nc(NC(C)C)n1`: the relative growth is 0.997 (inactive). For `CCCCC(C#N)(Cn1cncn1)c1ccc(Cl)cc1` (configuration not stated), the relative growth was 0.889 (inactive). For the compound `CCC(C)c1ccccc1OC(=O)NC` (configuration not stated), the relative growth is 1.07 (inactive).

`C/C(=N\C#N)N(C)Cc1ccc(Cl)nc1`: the relative growth is 0.921 (inactive). The figure for `CCN(CC)c1nc(C)cc(OP(=S)(OC)OC)n1` is 1.03 (inactive); for `CC(C1CC1)C(O)(Cn1cncn1)c1ccc(Cl)cc1` (configuration not stated) it is 1.09 (inactive); for `O=[N+]([O-])c1cc(C(F)(F)F)c(Cl)c([N+](=O)[O-])c1Nc1ncc(C(F)(F)F)cc1Cl` it is 0.0375 (active). The figure for `Cc1cc(C2CC2)nc(Nc2ccccc2)n1` is 0.911 (inactive); for `Fc1ccc(Oc2ccnc3cc(Cl)cc(Cl)c23)cc1` it is 1.04 (inactive). Take `COc1cc(OC)nc(NC(=O)NS(=O)(=O)c2ncccc2C(=O)N(C)C)n1`: the relative growth is 1.08 (inactive). The figure for `Cc1nnc(-c2ccccc2)c(=O)n1N` is 0.881 (inactive).
